Laboratory results reported in PubChem BioAssay.
Where “and” joins values, the source holds several entries; their conditions need not be identical. Identical values can stand only once. Calls of active or inactive are those of the source. No stated cut-off is given here; in the data, active means inhibition above about 80%; inactive means the rest.

Assay: growth inhibition, single agents and combos, LFS_MB_1R, cell-based, cisplatin or BGB combos, synergistic combos for chromothripsis tumors (AID 1671452);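 further: cells exposed for 96 hours before readout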
Conditions: LFS_MB_1R medulloblastoma cells, at 0.5 µM, stronger effect = higher value
With O=c1[nH]cc(F)c(=O)[nH]1 the inhibition was -23.7% (inactive).
For CCCCCCNC(=O)n1cc(F)c(=O)[nH]c1=O, the inhibition was -10.6% (inactive) and -21.3% (inactive).
With Cn1cnc([N+](=O)[O-])c1Sc1ncnc2nc[nH]c12 the inhibition was -1.99% (inactive) and -33.4% (inactive).
With CCn1cc(C(=O)O)c(=O)c2cc(F)c(N3CCN(C)CC3)cc21 the inhibition was -35.2% (inactive) and -9.17% (inactive).

Same assay, conditions: LFS_MB_1R medulloblastoma cells, measured here: combination with BGB IC40, at 0.05 µM, stronger effect = higher value
Work on O=c1[nH]cc(F)c(=O)[nH]1 yielded an inhibition of -2.27%.
In the case of CCCCCCNC(=O)n1cc(F)c(=O)[nH]c1=O, the inhibition was -28.1% and 5.33%.
With Cn1cnc([N+](=O)[O-])c1Sc1ncnc2nc[nH]c12 the inhibition was -14.2% and -22.8%.
With CCn1cc(C(=O)O)c(=O)c2cc(F)c(N3CCN(C)CC3)cc21 the inhibition was -12.2% and -6.93%.

Same assay, conditions: LFS_MB_1R medulloblastoma cells, measured here: combination with cisplatin, at 0.5 µM, stronger effect = higher value
Work on O=c1[nH]cc(F)c(=O)[nH]1 yielded an inhibition of 11.9%.
For CCCCCCNC(=O)n1cc(F)c(=O)[nH]c1=O, the inhibition was -15.3% and -53.6%.
For Cn1cnc([N+](=O)[O-])c1Sc1ncnc2nc[nH]c12, the inhibition was -2.77% and -51.2%.
For CCn1cc(C(=O)O)c(=O)c2cc(F)c(N3CCN(C)CC3)cc21, the inhibition was -66.1% and -0.499%.
